Screening results from PubChem BioAssay.
Most compounds without a hit are left out; they make up all but 3.3% or so of the library.
esBAF inh: blocks esBAF chromatin remodeling in mouse ES cells; Bmi1-luciferase knock-in reporter, 24 h; 100% = twice the neutral-well signal; reporter increase, % at 12.5 µM; 350,000 tested, 2% active; in the data active = activation above about 40%;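 also: 0% = median of the plate's neutral control wells and 100% = double that signal; a rise in the Bmi1 reporter signal indicates esBAF inhibition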
SMARCA2 activ: SMARCA2 function activation, primary screen; MG213 cells, MMTV-luciferase reporter, dexamethasone, overnight; activation, % at 9.1 µM; 370,000 tested, 1% active; AID 652017; in the data active = activation above about 7.8%;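 also: 0% = vehicle wells and 100% = reference activator wells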
Gli-Sufu block: Gli-Sufu pathway antagonism; inhibition, % at 5 µM; AID 588413; 340,000 tested, 0.74% active; Sufu-KO-LIGHT fibroblasts, Gli luciferase reporter luminescence;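 active = inhibition above about 55%, limit read from the data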;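 also: 0% = DMSO-treated cells and 100% = wells with medium but no cells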
Jurkat NFkB inh: lowers PMA/ionomycin-induced NF-kB signal in Jurkat cells; 330,000 tested, 0.53% active; PMA/ionomycin-induced NF-kB luciferase reporter, luminescence; inhibition, % at 4 µM; in the data active = inhibition above about 50%
697 NFkB inh: lowers PMA/ionomycin-induced NF-kB signal in 697 B cells; inhibition, % at 4 µM; AID 435022; 330,000 tested, 0.33% active; 697 B-cell NF-kB luciferase reporter, 16 h; in the data active = inhibition above about 35%
697 NFkB conf: lowers PMA/ionomycin-induced NF-kB signal in 697 B cells; 2,000 tested, 35% active; 697 B-cell NF-kB luciferase, 16 h; AID 449746; shares compounds with 697 NFkB inh; inhibition, % at 4 µM; in the data active = inhibition mostly above about 28%, no sharp cut-off; inactive = mostly below about 22%
* hit, by the source's call.

`CNC[C@H]1Oc2ncc(-c3cccc(C(=O)N(C)C)c3)cc2C(=O)N([C@H](C)CO)C[C@@H]1C` gave esBAF inh -6.
Screening Cc1ccc(-c2nsc3c(N4CCC(C(N)=O)CC4)ncnc23)cc1 returned esBAF inh -49, SMARCA2 activ 5, Gli-Sufu block -1, Jurkat NFkB inh -91, 697 NFkB inh 78* and 697 NFkB conf 53*.
CCOC(=O)C1=C(NC(=S)NC(=O)c2ccccc2)c2ccccc2CC1C(C)C (stereo not given) was read as esBAF inh -4, SMARCA2 activ -5, Gli-Sufu block 0, Jurkat NFkB inh -29, 697 NFkB inh inactive and 697 NFkB conf inactive.
Screening C[C@@H]1CN([C@@H](C)CO)C(=O)c2cc(C3=CCCC3)cnc2O[C@H]1CN(C)C(=O)Nc1cccc(F)c1 returned esBAF inh 7.
Screening CC1=CC(C)(C)Nc2ccc(OC(=O)C(Cc3ccccc3)N3C(=O)c4ccccc4C3=O)cc21 (stereo not given) returned esBAF inh -54, SMARCA2 activ -1, Gli-Sufu block 9, Jurkat NFkB inh -5, 697 NFkB inh 66* and 697 NFkB conf 50*.
`CCn1c(CN2CCN(c3ccc(Cl)cc3)CC2)nc2ccccc21` gave esBAF inh -6, SMARCA2 activ -4, Gli-Sufu block 6, Jurkat NFkB inh 13, 697 NFkB inh 46* and 697 NFkB conf 51*.
CC(=O)c1cc2c(cc1NC(=O)c1ccc(-n3nc(C)cc3C)cc1)OCO2 was read as esBAF inh 4, SMARCA2 activ -4 and Gli-Sufu block 15.
Screening O=C(Cc1cccc2ccccc12)Nc1ccc(-c2cc3ccccc3oc2=O)cc1 returned esBAF inh 1, SMARCA2 activ -9, Gli-Sufu block 5, Jurkat NFkB inh 9, 697 NFkB inh 72* and 697 NFkB conf 50*.
Cc1nc(Nc2c(Cl)cccc2Cl)sc1C(=O)Nc1ccccc1 was read as SMARCA2 activ -1, Gli-Sufu block 0, Jurkat NFkB inh 6, 697 NFkB inh 37* and 697 NFkB conf 36*.
CC1CCN(C(=O)c2cc3nc(-c4ccccc4)cc(-c4ccccc4)n3n2)CC1 was read as esBAF inh 1, SMARCA2 activ -2, Gli-Sufu block 12, Jurkat NFkB inh 15, 697 NFkB inh 35* and 697 NFkB conf 15.
For O=C(N/N=C/C=C/c1ccccc1)c1ccncc1 the results were SMARCA2 activ -3, Gli-Sufu block -5, Jurkat NFkB inh 2 and 697 NFkB inh 6.
`COc1cccc(Cn2nnc(C(=O)Nc3cc(Cl)ccc3OC)c2N)c1` gave esBAF inh -2, SMARCA2 activ -2, Gli-Sufu block 10, Jurkat NFkB inh 15, 697 NFkB inh 41* and 697 NFkB conf 38*.
For C[C@H]1CN([C@@H](C)CO)C(=O)c2cc(NS(C)(=O)=O)ccc2O[C@H]1CN(C)S(=O)(=O)c1ccc(Cl)cc1 the results were esBAF inh -3.
For O=C1NC(c2cc(Cl)cc([N+](=O)[O-])c2O)Nc2ccccc21 (stereo not given) the results were esBAF inh -2, SMARCA2 activ -2, Gli-Sufu block 2, Jurkat NFkB inh -15, 697 NFkB inh 36* and 697 NFkB conf -2.
`COc1ccc(NC(=O)N(C)C[C@@H]2OCCCC[C@H](C)Oc3ccc(NC(=O)CCC(F)(F)F)cc3C(=O)N([C@H](C)CO)C[C@@H]2C)cc1` gave esBAF inh 2.
Cc1ccc(/C=C2\SC(=S)N(CCCC(=O)Nc3cccc(C(=O)O)c3)C2=O)cc1 was read as esBAF inh -50, SMARCA2 activ -5, Gli-Sufu block 51, Jurkat NFkB inh -4, 697 NFkB inh 76* and 697 NFkB conf 88*.
Screening COCC(=O)N(C)C[C@@H]1Oc2ncc(-c3ccc(F)cc3)cc2C(=O)N([C@H](C)CO)C[C@@H]1C returned esBAF inh 3.
For CC(=O)c1cc2c(=O)c3ccccc3oc2nc1C the results were esBAF inh 38, SMARCA2 activ 0, Gli-Sufu block 1, Jurkat NFkB inh -6 and 697 NFkB inh -11.
CCC(C)NS(=O)(=O)c1ccc(NC(=O)c2cccs2)cc1 (stereo not given) was read as SMARCA2 activ -1, Gli-Sufu block 2, Jurkat NFkB inh 3 and 697 NFkB inh 3.
Screening C/C=C/c1ccc2c(c1)O[C@@H](CN(C)C(=O)NCCC)[C@@H](C)CN([C@H](C)CO)S2(=O)=O returned esBAF inh 0.
`Cc1ccoc1C(=O)Nc1ccc(CC(=O)O)cc1` gave esBAF inh -60, SMARCA2 activ -10, Gli-Sufu block 31, Jurkat NFkB inh 38, 697 NFkB inh 66* and 697 NFkB conf 60*.
Screening COc1ccc(CN(C)C[C@H]2OCCCC[C@H](C)Oc3ccc(NS(C)(=O)=O)cc3C(=O)N([C@H](C)CO)C[C@H]2C)cc1 returned esBAF inh -9.
Screening C(=C\c1nnc(-c2cccs2)o1)/c1ccccc1 returned esBAF inh 7, SMARCA2 activ 7, Gli-Sufu block -95, Jurkat NFkB inh -128, 697 NFkB inh -260 and 697 NFkB conf -199.
CCC1(c2ccc(Cl)cc2)NC(=O)N(CC(=O)NC2CCCC(C)C2C)C1=O (stereo not given) was read as esBAF inh -16, SMARCA2 activ -1, Gli-Sufu block 1, Jurkat NFkB inh 22, 697 NFkB inh 39* and 697 NFkB conf -1.
Screening Cc1ccccc1-c1nc2sc3c(c2c(=O)n1N)CCCC3 returned esBAF inh -7, SMARCA2 activ 2, Gli-Sufu block 34, Jurkat NFkB inh -100, 697 NFkB inh -276 and 697 NFkB conf -229.
For COCCn1c(-c2ccc(Cl)cc2Cl)nc2c(c(=O)c3ccccc3n2C)c1=O the results were SMARCA2 activ -3, Gli-Sufu block 17, Jurkat NFkB inh 25, 697 NFkB inh 41* and 697 NFkB conf 14.
`Cc1ccc(S(=O)(=O)N[C@@H]2CC[C@@H](CCNC(=O)c3ccc4c(c3)OCO4)O[C@@H]2CO)cc1` gave esBAF inh -1.
Screening CCc1c(C(=O)NC2CCCc3ccccc32)[nH]c(C)c1C(C)=O (stereo not given) returned esBAF inh -3, SMARCA2 activ 0, Gli-Sufu block 10, Jurkat NFkB inh -27, 697 NFkB inh -301 and 697 NFkB conf -16.
Screening Cc1ccc(C(=O)NNC(=O)CCCN2C(=O)/C(=C/c3ccccc3Cl)SC2=S)cc1 returned SMARCA2 activ -6, Gli-Sufu block 5, Jurkat NFkB inh 19, 697 NFkB inh 44* and 697 NFkB conf 41*.
Screening Cc1ccc(CC(=O)Nc2nc3c(s2)CCCC3)cc1 returned SMARCA2 activ 0, Gli-Sufu block -8, Jurkat NFkB inh -77, 697 NFkB inh inactive and 697 NFkB conf -483.
Screening CCOC(=O)C1=C(NC(=S)NC(=O)c2ccccc2)c2ccccc2CC1(C)CC (stereo not given) returned esBAF inh -2, SMARCA2 activ 7, Gli-Sufu block -1, Jurkat NFkB inh -37, 697 NFkB inh -267 and 697 NFkB conf -25.
`Cc1ccc(-c2cc(C(=O)NCCCN3CCOCC3)no2)cc1` gave esBAF inh -73, SMARCA2 activ -11, Gli-Sufu block 38, Jurkat NFkB inh 2, 697 NFkB inh 87* and 697 NFkB conf 85*.
